# Source: PubChem BioAssay (National Center for Advancing Translational Sciences (NCATS))
# RGS12 GoLoco inh: inhibitors of human Gai1-RGS12 GoLoco interaction (red fluorophore); P63096; Gai1:RGS12 GoLoco peptide FP, rhodamine, 10 min; Potency, µM (highest dose often 61.6 µM), for inactives: top-dose activity, negative = inhibition, usual class: inhibitors; actives 0.44% (n = 230,000); AID 880; active = well fitted inhibition curve with a large enough effect, not every such curve was filed as active; inactive = no such curve, though single readings can be large or run the other way; note: nearly all actives have a fitted effect of over 30% in size
# Tau fibril FP: tau fibrillization inhibition (FP). K18 P301L tau heparin fibrillization, Alexa594 FP, 6 h. P10636. AID 1468. Potency, µM (doses to about 57.7 µM), without a hit: at the highest dose activity, negative = inhibition, actives largely listed as inhibitors. actives 0.39% (n = 280,000); note: nearly all actives have a fitted effect of over 55% in size
#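 Recombinant K18 P301L […], labeled with Alexa 594 at 0.24 uM over 15 uM unlabeled; heparin inducer 20 uM final; 37 C, 6 hr; FP endpoint.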
# Tau ThT inhib: blocks human tau fibril formation measured by thioflavin T; P10636; actives 2.1% (n = 270,000); recombinant tau K18 P301L, heparin-induced fibrillization, ThT fluorescence; Potency, µM (highest dose often 57.4 µM), for the others: at the highest dose activity, negative = inhibition, most hits filed as inhibitors; note: nearly all actives have a fitted effect of over 55% in size
#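 Tau K18 P301L fragment (15 uM unlabeled plus 0.24 uM Alexa 594-labeled) in 100 mM sodium acetate pH 7 with compound, fibrillization induced by 20 uM heparin for 6 hr at 37 C. Thioflavin T (30 uM) added, fluorescence read after 1 hr (ex 450, em 510 nm).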
# Tau fluor cs: counter-screen for tau fibril formation inhibitors. tau K18 P301L Alexa594 fluorescence, heparin fibrillization. Potency, µM (highest dose often 57.7 µM), without a hit: at the highest dose activity change, negative = decrease. actives 0.93% (n = 280,000). AID 1463; note: nearly all actives have a fitted effect of over 55% in size
#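 Human tau K18 P301L (15 uM unlabeled, 0.24 uM Alexa 594-labeled) in 100 mM sodium acetate pH 7 with 20 uM heparin, 6 hr at 37 C. ThT 30 uM added, 1 hr ambient; Alexa 594 FP and total fluorescence read at 555/632 nm.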
# TRb SRC2 PPI: disrupts binding of human TR beta to SRC2 | actives 0.065% (n = 280,000) | Potency, µM (titrated, usually from 106 µM), for inactives: at the highest dose activity change, negative = inhibition, hits mostly inhibitors | TRbeta-SRC2 peptide binding, fluorescence polarization; receptor liganded with 1 µM T3 | P10828;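 note: plate controls were bound peptide for no effect and peptide without receptor for full effect; nearly all actives have a fitted effect of over 50% in size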
# Target sequence (P10828 whole entry, looked up): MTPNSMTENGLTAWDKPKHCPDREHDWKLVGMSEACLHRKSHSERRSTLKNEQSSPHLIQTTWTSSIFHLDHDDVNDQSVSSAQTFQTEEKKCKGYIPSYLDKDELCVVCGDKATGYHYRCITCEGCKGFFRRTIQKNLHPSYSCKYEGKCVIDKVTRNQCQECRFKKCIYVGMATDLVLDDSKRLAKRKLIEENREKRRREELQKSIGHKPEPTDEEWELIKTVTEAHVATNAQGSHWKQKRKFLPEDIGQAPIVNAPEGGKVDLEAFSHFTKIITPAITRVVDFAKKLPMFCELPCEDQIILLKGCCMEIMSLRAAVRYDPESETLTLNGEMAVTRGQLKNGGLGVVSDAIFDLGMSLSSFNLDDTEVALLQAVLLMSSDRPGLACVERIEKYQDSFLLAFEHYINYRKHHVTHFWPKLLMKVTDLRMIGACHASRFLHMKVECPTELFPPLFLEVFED
#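 Fluorescence polarization of 20 nM Texas Red SRC2 peptide (20-aa NR interaction domain) bound to 0.6 uM human TRb ligand-binding domain, with 1 uM T3, after 5 hr at ambient temperature; inhibition seen as decreased polarization.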
# TexasRed fluor: Texas Red fluorescence interference in TRb-SRC2 counter-screen; TRb/SRC2 Texas Red total fluorescence interference; Potency, µM (titrated, usually from 106 µM), inactives show top-dose fluorescence change, negative = quenching; actives 0.29% (n = 280,000); active = well fitted curve in either direction with a large enough effect; inconclusive = small, poorly fitted or top-dose-only effect
#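 Human TRβ ligand-binding domain (0.6 uM) and Texas Red SRC2 peptide (20 nM) in Tris buffer with 1 uM T3 and 5% DMSO were incubated with pinned compound for 5 hr at ambient temperature. Total fluorescence was computed as S + 2P (555/632 nm).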
# Starred values were filed as active, the others as inactive; ? = inconclusive; · = not tested or not shown; [ ] = another dose, or the depositor's remark. Rows were chosen to be rich in hits. Some 3.2% of all compounds tested hit in one or more screens of this group. Unless noted, calls come from the whole dose curve; as a rule, active = well fitted curve in the direction sought with a large enough effect; inconclusive = small, poorly fitted or top-dose-only effect, or another doubt; inactive = no such curve, though single readings can be large; an effect the other way counts as inactive or inconclusive. Unless noted, % is set by controls: 0 for no effect and ±100 for the full control effect; potency is the fitted concentration of half-maximal effect.
SMILES,RGS12 GoLoco inh,Tau fibril FP,Tau ThT inhib,Tau fluor cs,TRb SRC2 PPI,TexasRed fluor
S=C(NCc1ccncc1)Nc1ccc(Cl)c(Cl)c1,7.4%,?,10.5%,-19.6%,-1.9%,-3.0%
Cc1ccc(C(=O)Nc2ccccc2C(=O)O)cc1S(=O)(=O)N1CCCCCC1,·,5.4%,-4.7%,-4.8%,2.2%,9.0%
CCCc1cc2c(OC(=O)CC)c(-c3ccc(C(=O)OCC)o3)c(=O)oc2cc1OC,-2.4%,5.1%,25.1µM*,-27.4%,3.6%,-9.5%
CC(=O)c1c(C)[nH]c(C2=NNC(=NCc3ccccc3)SC2)c1C,-13.1%,1.4%,?,-28.6%,-0.7%,-1.4%
CN(C)c1ccc(N=Nc2nc3ccccc3n2C)cc1,113.1%,?,0.501µM*,12.6µM*[quencher],5.6%,-2.0%
O=c1[nH]c2ccc(NC(=S)Nc3ccc(F)cc3)cc2[nH]1,6.7%,-1.4%,?,-22.4%,0.6%,4.8%
Cc1ccsc1C=C1C(=O)c2ccccc2C1=O,-1.4%,-1.6%,14.1µM*,?,-1.7%,-7.7%
O=[N+]([O-])c1ccccc1N/N=C/c1c[nH]c2ccccc12,5.9%,-15.1%,3.16µM*,3.55µM*[quencher],3.2%,-8.3%
CCOc1ccc(N/C=C/C(=O)c2ccccc2)c([N+](=O)[O-])c1,5.1%,-8.5%,1.41µM*,?,-11.3%,5.4%
CCOc1ccc2nc(/N=C/c3c(C)[nH]n(-c4ccccc4)c3=O)sc2c1,13.3%,?,14.1µM*,?,1.6%,-2.8%
CCOc1ccc(CNC(=O)c2ccc3c(c2)sc2nc(-c4ccccc4)cn23)cc1,·,3.6%,3.4%,5.8%,-5.6%,-1.8%
COc1ccc(-c2cnnc(CCCn3ccnc3-c3ccccc3)n2)cc1,·,-6.5%[11.6 µM],-10.4%[11.5 µM],-4.9%[11.6 µM],0.6%[11.2 µM],0.8%[11.2 µM]
CCOC(=O)C1=CN(c2cccc(F)c2)C=C(C(=O)OCC)C1c1cc(OC)c(O)c([N+](=O)[O-])c1,6.8%,9.2%,12.6µM*,?,-11.0%,2.4%
CCc1ccccc1NS(=O)(=O)c1ccc(-c2coc(C)n2)cc1,·,3.3%,10.9%,-1.3%,-19.6%,11.2µM*[quencher]
CCCC(=O)OCC(=O)Nc1ccc(N=Nc2ccccc2)cc1,3.1%,?,10µM*,?,-0.5%[53 µM],-1.6%[53 µM]
CCOc1ccc(/C=N/N(C)c2ccccc2)cc1OC,-1.3%,?,7.94µM*,?,-3.8%,-2.6%
COc1cccc(C(=O)c2sc(Nc3ccc(F)c(Cl)c3)nc2N)c1,·,6.5%,0.1%,?,4.1%,0.8%
CCN1/C(=C/C(C)=C/c2sc3ccccc3[n+]2CC)Sc2ccccc21,-134.2%,?,1.58µM*,0.447µM*[fluorescent],?,20µM*[fluorescent]
CCCOC(=O)NCCCN(C)C,·,·,·,·,-8.3%,1.4%
CN1/C(=C/C=C(C#N)C#N)C=Cc2ccccc21,39.2%,25.1µM*,?,?,?,?
COC1(OC)N=C(NC(=O)Nc2ccccc2)C2(C#N)C(c3ccccc3)C12C#N (stereo unspecified),-11.7%,?,20µM*,-25.3%,-1.8%,1.6%
Nc1ccccc1Nc1cc(-c2ccccc2)nn1-c1cccc(Cl)c1,0.6%,?,?,11.2µM*[quencher],6.9%,3.8%
NC(=O)[C@@H]1CCCN1C(=O)C(Cc1cnc[nH]1)NC(=O)C1CCC(=O)N1 (stereo partly specified),·,·,·,·,-6.1%,0.9%
Cc1ccc(-n2ncc3c(Nc4cccc(Cl)c4)ncnc32)c(C)c1,·,25.1µM*,3.3%,?,1.5%,-0.2%
COc1cc2c(C#N)c(N3CCc4ccccc4C3)nc(N)c2c(N)n1,18.5%,0.8%,?,14.1µM*[quencher],-3.4%,-0.6%
CCOC(=O)c1[nH]c2ccccc2c1NC(=O)c1ccc(OCC)cc1,·,-1.8%,-3.8%,-27.1%,-6.6%,-1.0%
CCC(C)C(NC(=O)OC(C)(C)C)C(=O)NC1COC2CC(n3cc(F)c(=O)[nH]c3=O)OC12 (stereo unspecified),·,·,·,·,-1.1%,-1.9%
Nc1ccc(-n2nnnc2CN2CCOCC2)cc1,1.4%,2.6%,-3.0%,-3.2%,3.9%,0.2%
